This is an account of results in PubChem BioAssay (NCATS).

Results filed as inconclusive are left out. Active and inactive are the calls of the source. Calls follow the shape of the dose curve; as a rule, active = well fitted curve in the direction sought with a large enough effect; inconclusive = small, poorly fitted or top-dose-only effect, or another doubt; inactive = no such curve, though single readings can be large; an effect the other way counts as inactive or inconclusive.

A short description of test [1]: OV-KATE Cancer Cell Toxicity qHTS against the NCATS CANVASS Library (AID 1347345). Also: potency is read from the fitted curve at half-maximal effect. A digest of the protocol:
(§1)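 Following a 4 h pre-incubation of 1000 seeded cells, compounds were pinned in an 11-pnt dilution series and left for 72 h; viability then came from CellTiter-Glo.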
(In general: Quantitative high-throughput screening tests each substance at several concentrations.)

Test [2] in a line: SW1088 Cancer Cell Toxicity qHTS against the NCATS CANVASS Library (AID 1347350). Also: nearly all actives have a fitted effect of over 75% in size. Also: potency is read from the fitted curve at half-maximal effect. In short, it runs like this:
as §1

A short description of test [3]: U-118MG Cancer Cell Toxicity qHTS against the NCATS CANVASS Library (AID 1347351). Also: potency is read from the fitted curve at half-maximal effect. In short, it runs like this: as §1
Test [4] in a line: COV-362 Cancer Cell Toxicity qHTS against the NCATS CANVASS Library (AID 1347352). Also: potency is read from the fitted curve at half-maximal effect. A digest of the protocol: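 Cells were seeded at 1000 per well and allowed to settle 4 hours at 37 degrees C before pin transfer of compounds as an 11-point series. Viability was read by CellTiter-Glo luminescence after 72 hours' exposure.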
Test [5] is described as follows: A2780 Cisplatin Sensitive Ovarian Cancer Cell Toxicity qHTS against the NCATS CANVASS Library (AID 1347353). Also: nearly all actives have a fitted effect of over 60% in size. Also: potency is read from the fitted curve at half-maximal effect. A digest of the protocol:
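A2780 cisplatin-sensitive cells (750 per well) were seeded, left 4 h at 37 °C, then pin-dosed in an 11-point series. After 72 h at 37 °C/5% CO2, viability was measured as ATPLite luminescence.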

The nature of test [6]: KB-8-5-11 Cancer Cell Toxicity qHTS against the NCATS CANVASS Library (AID 1347364). Also: nearly all actives have a fitted effect of over 75% in size. Also: potency is read from the fitted curve at half-maximal effect. In short, it runs like this: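 KB-8-5-11 cells (500/well) in DMEM + 10% FBS were exposed to compounds in an 11-point qHTS series for 72 hr at 37C, 5% CO2. Viability was read by CellTiter-Glo luminescence.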
The nature of test [7]: MCF7 Cancer Cell Toxicity qHTS against the NCATS CANVASS Library (AID 1347369). Also: potency is read from the fitted curve at half-maximal effect. In short, it runs like this: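 Cytotoxicity was measured as CellTiterGlo luminescence (ATP) after 72 h at 37 °C. The cells were MCF7 at 500 per well, with an 11-point compound concentration series.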
Test [8] can be described thus: qHTS for ATAD5 Antagonist screened against the NCATS CANVASS Library (AID 1347370). Also: nearly all actives have a fitted effect of over 65% in size. Also: potency is read from the fitted curve at half-maximal effect. In short, it runs like this:
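HEK293T cells with a stably integrated ATAD5-controlled luciferase reporter were exposed to compounds (11-pt) alongside 10 uM 5-fluorouridine as ATAD5 stabilizer for 16hr at 37C. Viability was read by CellTiter-Fluor fluorescence, then ATAD5 by luminescence.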

For test [9], the target named is Nuclear receptor subfamily 1 group I member 3 (Homo sapiens) (UniProt Q14994). Briefly: qHTS for Constitutive Androstane Receptor (CAR) Antagonist screened against the NCATS CANVASS Library (AID 1347372). Also: potency is read from the fitted curve at half-maximal effect. A digest of the protocol:
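HepG2 cells stably carrying hCAR and CYP2B6-2.2kb luciferase reporter, 2500 cells/well, compound with 50 nM CITCO agonist for 24hr at 37C. ONE-Glo luminescence measured CAR activity; CellTiter-Fluor read viability.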

The nature of test [10]: Vero-766 cells viability qHTS against the NCATS CANVASS Library: Counterscreen for Zika virus inhibition assay (AID 1347394). Also: nearly all actives have a fitted effect of over 60% in size. Also: potency is read from the fitted curve at half-maximal effect. A digest of the protocol: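 CellTiter Glo luminescence measured cytotoxicity after 72 h at 37C in uninfected Vero 766 cells, plated at 1000 cells/well. Compounds were applied in an 11-point series. Wells without cells defined 100% inhibition.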
Test [11] can be described thus: Viability qHTS for inhibitors of the SERCaMP assay screened against the NCATS CANVASS Library (AID 1347400). Also: nearly all actives have a fitted effect of over 70% in size. Also: potency is read from the fitted curve at half-maximal effect. A digest of the protocol: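 SH-SY5Y-GLuc SERCaMP MJH297-derived cells (1000 cells/well) were pre-incubated 4 h at 37C, then exposed to compounds for 48 h. Viability was read as CellTiter-Glo luminescence; bortezomib served as positive control.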
Test [12] is described as follows: HPAF-II Cancer Cell Toxicity qHTS against the NCATS CANVASS Library (AID 1347346). Also: nearly all actives have a fitted effect of over 55% in size. Also: potency is read from the fitted curve at half-maximal effect. A digest of the protocol:
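HPAF-II cells were seeded at 1000 cells/well, allowed to settle for 4 h at 37 degrees C, then exposed to compounds in an 11-point series for 72 h. Viability was read by CellTiter-Glo luminescence.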

The nature of test [13]: qHTS for Hypoxia signaling pathway (HIF-1) antagonists against the NCATS CANVASS Library (AID 1347374). Also: nearly all actives have a fitted effect of over 60% in size. Also: potency is read from the fitted curve at half-maximal effect. A digest of the protocol: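 HRE-bla ME-180 cells (2,000/well, 0.5% dialyzed FBS) were pre-incubated 5 h, then given an 11-point compound series plus CoCl2 (60 uM solution as added) for 17 h at 37C. CCF4 β-lactamase read (ex 405, em 460/530 nm) after 2 h at RT.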
The nature of test [14]: qHTS for Inflammasome Signaling Inhibitors: IL-1-beta AlphaLISA screen against the NCATS CANVASS Library (AID 1347379).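 Also: human THP-1 cells primed with LPS then triggered with ATP.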 A digest of the protocol: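 Human THP-1 cells were pretreated 1 hr at 37 °C with compounds (up to 57.5 uM final), then stimulated with LPS (250 ng/mL final) and ATP (1.25 mM final). Secreted IL-1B was read by AlphaLISA after 16 hr.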
A short description of test [15]: qHTS for Activators of p53 Stress Response Pathway screened against the NCATS CANVASS Library (AID 1347388). A digest of the protocol:
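p53RE-bla HCT-116 cells (4000/well) were pre-incubated for 5 h, then treated with compound (11 points) for 16 h at 37C. After 2 h with CCF4, the 460/530 nm ratio gave reporter activation; CellTiter-Glo measured viability.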

Test [16] in a line: qHTS assay for small molecule disruptors of mitochondrial membrane potential screened against the NCATS CANVASS Library (AID 1347389). Also: nearly all actives have a fitted effect of over 60% in size. Also: potency is read from the fitted curve at half-maximal effect. A digest of the protocol: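 HepG2 cells (2,000/well) were plated overnight at 37C, exposed to compound for 1 hr at 37C/5% CO2, then loaded with Mito-MPS dye for 30 min. Depolarization was read as a drop in red (590 nm) to green (535 nm) fluorescence ratio.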

A short description of test [17]: Secretion counterscreen for inhibitors of the SERCaMP assay screened against the NCATS CANVASS Library (AID 1347390).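 Also: light from luciferase secreted into medium read as a measure of general secretion.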 Also: potency is read from the fitted curve at half-maximal effect. In short, it runs like this: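 Counterscreen for secretory-pathway interference: after 4 h attachment, SH-SY5Y-GLuc cells were exposed 20 hours to compounds (final 0.001 - 77 uM), then coelenterazine added and GLuc luminescence recorded; Brefeldin A served as control.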
A general note: Counterscreens check selectivity or assay interference.

Test [18] in a line: qHTS for activators of Nrf2/ARE signaling pathway screened against the NCATS CANVASS Library (AID 1347391). Also: nearly all actives have a fitted effect of over 60% in size. Also: potency is read from the fitted curve at half-maximal effect. In short, it runs like this: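 ARE-bla HepG2 beta-lactamase reporter cells, 2000 cells/well, were preincubated 5 h, then exposed to compounds (11-point series) for 16 h at 37C. CCF4 fluorescence (ex 405, em 460/530 nm) after 2 h at room temperature.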

Chain of Nuclear receptor subfamily 1 group I member 3 (Homo sapiens) (Q14994 whole entry, looked up): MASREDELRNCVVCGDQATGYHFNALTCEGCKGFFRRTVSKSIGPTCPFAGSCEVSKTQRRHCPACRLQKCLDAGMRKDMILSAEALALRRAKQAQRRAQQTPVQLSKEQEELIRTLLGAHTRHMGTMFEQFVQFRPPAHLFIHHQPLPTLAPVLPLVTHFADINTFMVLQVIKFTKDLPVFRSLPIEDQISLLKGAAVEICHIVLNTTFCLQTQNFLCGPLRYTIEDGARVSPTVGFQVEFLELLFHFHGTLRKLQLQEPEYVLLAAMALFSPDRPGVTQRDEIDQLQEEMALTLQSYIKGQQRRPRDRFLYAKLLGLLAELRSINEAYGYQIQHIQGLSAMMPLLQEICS

In the case of `COC1=C(C2=C(OC)C(=O)c3cc4c(c(O)c3C2=O)C(=O)O[C@H](C)C4)C(=O)c2c(cc3c(c2O)C(=O)O[C@H](C)C3)C1=O`, the Potency result in test [1], in test [3], in test [4], in [6], in test [7] and in test [8] was “inactive” throughout. The Potency result in test [9], in [10] and in [11] was “inactive” each time. The Potency was 3.14 µM (active) in [2] and 5.54 µM (active) in [5].
Regarding `c1ccc2nc3c(cc2c1)[nH]c1ccccc13`, the Potency result in test [1], in [12], in [2], in test [3], in [4] and in [6] was “inactive” throughout. Also, the Potency result in test [7], in [8], in test [9], in test [13], in [14] and in test [15] was “inactive” each time. Moreover, the Potency entry in [17], in test [10] and in test [11] was “inactive” each time. For the same molecule, the Potency in [16] and in test [18] was 16.6 µM (active) each time.
As for `C/C=C(\C)C(=O)O[C@@H]1[C@@H](O)[C@@H]2O[C@H]3[C@H](O[C@@H](CCCCC)CCCCCCC(=O)CCC(=O)OC[C@@H](O2)[C@H]1OC(=O)/C=C/c1ccccc1)O[C@H](C)[C@H](OC(C)=O)[C@@H]3O`, the Potency in [1] is 0.188 µM (active); in [12], 0.133 µM (active); in test [2], 14.9 µM (active); in test [5] it was 0.332 µM (active); in test [6], 1.48 µM (active); in test [9] it was 0.0524 µM (active). Besides, the Potency in test [16] was 16.6 µM (active); in test [17] it was 0.0767 µM (active). For the same molecule, the Potency entry in test [8], in test [15] and in [10] was “inactive” throughout.
Regarding `C/C(=C\[C@H](C)C(=O)C[C@H](O)CC1CC(=O)NC(=O)C1)[C@@H]1OC(=O)/C=C/CC/C=C/C=C/[C@@H]1C`, the Potency in test [12] was 0.0943 µM (active); in [5], 0.0332 µM (active); in test [6], 2.35 µM (active); in test [8] it was 0.105 µM (active); in [9] it was 0.741 µM (active); in test [13] it was 0.0375 µM (active). Moreover, the Potency in test [14] is 2.43 µM (active); in test [17], 0.305 µM (active); in [10] it was 6.6 µM (active); in test [11] it was 0.538 µM (active). The Potency result in test [15], in [16] and in [18] was “inactive” in each case.
In the case of `C/C=C1/CN2CC[C@]34C(=C(C(=O)OC)[C@H]1C[C@H]23)Nc1ccccc14`, the Potency entry in test [1], in test [2], in test [3], in test [4], in [13] and in [15] was “inactive” in each case. Besides, the Potency result in [16], in [17] and in [10] was “inactive” in each case.
For `C/C=C/[C@@H]1[C@H]2C[C@@H](C)CC[C@@H]2C(C)=C[C@H]1C(=O)c1c(O)c(-c2ccc(O)cc2)c[nH]c1=O`, the Potency in test [12] is 13.3 µM (active); in test [2], 6.68 µM (active); in test [6], 20.9 µM (active); in [13], 23.6 µM (active); in [16], 14.8 µM (active); in test [10], 18.6 µM (active). Moreover, the Potency entry in test [3], in test [7], in test [9], in test [14], in [17] and in test [11] was “inactive” in each case.
On to `CC(C)CC1C(=O)O[C@H](C(C)C)C(=O)N(C)C(CC(C)C)C(=O)O[C@@H](C(C)C)C(=O)N(C)C(CC(C)C)C(=O)O[C@H](C(C)C)C(=O)N(C)C(CC(C)C)C(=O)O[C@@H](C(C)C)C(=O)N1C` (stereo partly specified), for which the Potency is 5.95 µM (active) in [12]; 5.95 µM (active) in test [2]; 5.26 µM (active) in test [5]; 9.35 µM (active) in [6]; 20.9 µM (active) in [9]; 7.41 µM (active) in [16]. The Potency was 11.7 µM (active) in test [10] and 42.8 µM (active) in [11]. Further, the Potency entry in test [3], in test [7], in [14], in test [15] and in [18] was “inactive” in each case.
`CC[C@@H]1CN2CCc3c([nH]c4cccc(OC)c34)[C@@H]2C[C@@H]1/C(=C\OC)C(=O)OC`: the Potency entry in test [9], in test [13], in test [17], in [18] and in test [11] was “inactive” each time. Also, the Potency in [16] is 4.67 µM (active).
Regarding `CCCC[C@@H]1CC[C@H]2CCCC(CCCO)N12` (stereo partly specified), the Potency entry in test [1], in [12], in test [2], in test [3], in [4] and in test [5] was “inactive” in each case. For the same molecule, the Potency entry in test [6], in [7], in test [8], in [9], in [13] and in [14] was “inactive” in each case. For the same molecule, the Potency result in test [15], in test [16], in test [17], in [18], in [10] and in [11] was “inactive” throughout.
Consider `C=C[C@H]1CN2CCc3c([nH]c4cccc(OC)c34)[C@@H]2C[C@@H]1/C(=C\OC)C(=O)OC`, for which the Potency result in [1], in test [12], in test [6], in test [7], in test [8] and in [9] was “inactive” in each case. Also, the Potency result in [13], in test [14], in test [15], in [10] and in test [11] was “inactive” each time. Besides, in [5], the Potency is 20.9 µM (active).
For `C[C@]12CC(O)C3[C@@H](CC[C@@H]4C[C@@H](O)CC[C@]34CO)[C@@]1(O)CC[C@@H]2C1=CC(=O)OC1` (stereo partly specified), the Potency is 10.6 µM (active) in test [12]; 2.66 µM (active) in [3]; 7.47 µM (active) in test [4]; 7.43 µM (active) in [5]; 5.9 µM (active) in test [6]; 5.23 µM (active) in test [7]. The Potency in test [8] was 13.2 µM (active); in [9] it was 4.17 µM (active); in test [13], 2.98 µM (active); in [14], 12.2 µM (active); in [11], 7.6 µM (active). Besides, the Potency result in [15], in [16] and in [18] was “inactive” in each case.
